LASV entry inh = inhibitors of Lassa virus binding or cell entry; Lassa virus pseudotype entry inhibition, cell reporter; Potency, µM (series often up to 37.9 µM), for inactives: top-dose activity change, negative = inhibition, usual class: inhibitors; hit rate 1.2% among 300,000; calls by dose curve; tested in HEK293 cells; note: potency is the fitted concentration of half-maximal effect; nearly all actives have a fitted effect of over 50% in size
MARV entry inh = inhibitors of Marburg virus binding or cell entry; Marburg virus pseudotyped entry inhibition, cell reporter; hit rate 1.8% among 300,000; AID 540276; Potency, µM (top dose mostly 37.8 µM), for the others: at the top dose activity change, negative = inhibition, most hits filed as inhibitors; calls by dose curve; tested in HEK293 cells; note: potency is the fitted concentration of half-maximal effect
HCMV antiviral = inhibitors of human cytomegalovirus; HFF cells, HCMV-luciferase reporter, 72 h; stronger effect = lower value; activity change, negative = inhibition, % at 57.5 µM; hit rate 4.5% among 410,000; AID 1259415; in the data active = activity change below about -60%; inconclusive = no clear call, values can overlap the other calls; inactive = above about -39%
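Screen run at 2 compound doses on HFFs infected with reporter HCMV, MOI 1 PFU/cell. Luciferase activity from cell lysates at 72 h post infection gave inhibition relative to buffer-only and Salinomycin wells.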
HCV inhibitor = HCV inhibition. Huh7.5.1 HCVcc-Cre infection, luciferase reporter, 44 h. hit rate 3.4% among 340,000. Potency, µM (highest dose often 41.8 µM), inactives show top-dose activity change, negative = inhibition, usual class: inhibitors. AID 651820; active = well fitted inhibition curve with a large enough effect; inconclusive = small, poorly fitted or top-dose-only effect, or another doubt; inactive = no such curve, though single readings can be large or run the other way; note: potency is the fitted concentration of half-maximal effect
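Infectious HCV cell culture screen: compound-treated cells (1,000/well, pre-plated 4 h) are infected with HCVcc-Cre at roughly 0.5 moi and grown 44 h. Infection is quantified by luciferase signal after 15 min substrate incubation at room temperature.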
FMDV antiviral = blocks foot and mouth disease virus; Potency, µM (top dose mostly 57.9 µM), for inactives: at the top dose activity change, negative = inhibition, actives largely listed as inhibitors; FMDV antiviral cell-based qHTS; hit rate 1.2% among 410,000; AID 1159524; calls by dose curve; tested in HEK293T cells; note: read-out not given here; potency is the fitted concentration of half-maximal effect; nearly all actives have a fitted effect of over 45% in size
The depositor's hits bear a star; ? = inconclusive; . = not tested or not shown; ! = not active in a repeat; [ ] = remark or other dose. The list is not random: actives were taken first. Their share in the collection is about 7.9%. % is set by controls: 0 for no effect and ±100 for the full control effect.

SMILES	LASV entry inh	MARV entry inh	HCMV antiviral	HCV inhibitor	FMDV antiviral
CCCc1nc2cccnc2n1C1CCN(C(=O)Cn2nccc2C)CC1	.	.	.	.	8.5%
C/C=C(/C)C(=O)OC1C(OC(C)=O)[C@@]2(CO)C(O)C[C@@]3(C)C(=CCC4[C@@]5(C)CCC(OC6OC(C(=O)O)[C@@H](O[C@@H]7OC(CO)C(O)C(O)C7O)C(O)[C@H]6O[C@@H]6OC(CO)C(O)C(O)C6O)[C@](C)(CO)C5CC[C@@]43C)C2CC1(C)C (stereo partly specified)	.	.	.	.	-9.0%
Cc1[nH]c2ccccc2c1/C=N/Nc1nncn1N	.	?	-63.9*	-29.1%	58.8%
CCN(CC)CCNC(=O)c1ccc2c(c1)N(Cc1ccccc1)C(=O)c1ccccc1S2=O (stereo unspecified)	5.6%[46.1 µM]	?	-69.7*	.	-20.2%
CCN(CC)C(=O)c1cccc(-c2csc(C(O)c3ccco3)n2)c1 (stereo unspecified)	.	.	25.1	.	-2.5%
COc1ccc(C2=Nc3ccccc3N(C(=O)c3ccncc3)C2C(=O)NC(C)(C)C)cc1 (stereo unspecified)	.	.	69.6	.	5.7%
COCCN(C(=O)COC(=O)CCC1CCCC1)c1c(N)n(Cc2ccccc2)c(=O)[nH]c1=O	13.6%	5.7%[46.1 µM]	-3.5	3.8%	0.0%
COc1cccc2c1C(=O)c1c(O)c3c(c(O)c1C2=O)CC(O)(C(C)=O)CC3OC1CC(O)C(O)C(C)O1 (stereo unspecified)	?	1.41µM*	-100.7*	?	-6.6%
Cc1ccccc1COc1ccc(/C(O)=C2\C(=O)C(=O)N(CCCn3ccnc3)[C@H]2c2ccco2)cc1	.	20.6%	.	.	.
NC(=O)c1ncn([C@@H]2O[C@H](CNCc3ccc(OCC(=O)Nc4ccccn4)cc3)[C@@H](O)[C@H]2O)n1	.	.	-8.7	16.9%	4.8%
Cc1cc2c(c(-c3cnccn3)c1)OC(CNC(=O)c1cc(Cl)ccc1F)C2 (stereo unspecified)	.	.	.	.	-7.6%
O=C(CN1c2ccccc2Sc2ccccc21)NNC(=O)Nc1cccc(Cl)c1	?	?	-73.3*	-19.7%	17.4%
Cc1ccc(C23CC4CC(CC(CC(=O)N5CCOCC5)(C4)C2)C3)cc1	8.2µM*	?	-37.5	?	?
CCc1ccc(C(=O)N/N=C/c2ccncc2)s1	.	.	38.3	12.6µM*	55.6%
CC(C(=O)Nc1ccc(F)cc1Cl)N(C)CCOc1ccccc1 (stereo unspecified)	?	?	-61.3*	-21.2%	-22.0%
COc1ccc(CCNC(=O)/C=C/c2ccc3ccccc3n2)cc1OC	.	?	-99.6*	?	28.2µM*
O=S1(=O)C=C(Sc2nc3cc(Cl)ccc3o2)c2ccccc21	?	7.94µM*	.	7.94µM*	28.2µM*
COc1ccc(COC(=O)NN=C2C[C@@H](O)[C@@H](O)[C@@H]3[C@H]4C(=O)N(Cc5ccc6c(c5)OCO6)C(=O)[C@@H]4CC[C@H]23)cc1	0.266µM*	4.1%[14.2 µM]	.	.	.
CN(C(=O)COC(=O)c1cccc(S(=O)(=O)N2CCCCCC2)c1)C1CCS(=O)(=O)C1 (stereo unspecified)	0.8%	-26.2%	1.5	-1.1%	-10.7%
CC(C)C[C@@H](CN1CCCC1CN1C(=S)NC[C@@H]1Cc1ccc(O)cc1)N1C[C@H](Cc2ccccc2)N(CC2CCCCC2)C1=S (stereo partly specified)	.	.	-70.5*	22.4µM*	?
Cc1cc2cc(CNC(=S)Nc3ccc(OC(F)(F)F)cc3)ccc2[nH]1	-20.8%	-19.6%	-75.1*	-27.3%[8.37 µM]	-5.8%
O=C(NCc1nnc2n1CCN(Cc1cc3c(cc1Cl)OCO3)CC2)c1cccc(F)c1	.	.	.	.	-10.5%
CCc1ccc(NC(=S)NC2CC3CCCC(C2)N3Cc2ccccc2)cc1 (stereo unspecified)	?	10.3µM*	?	10µM*	-14.8%
O=C(O)c1ccc(CSCc2ccccc2)o1	.	.	-84.7*	.	-13.0%
O=C(c1ccccc1)c1ccccc1N/C=C/c1nnnn1-c1ccccc1	13µM*	?	?	6.31µM*	8.9%
SMILES	LASV entry inh	MARV entry inh	HCMV antiviral	HCV inhibitor	FMDV antiviral
O=C(Nc1nc(-c2ccc(Br)cc2)cs1)c1cccnc1	-2.2%	-26.8%[46.1 µM]	-63.6*	-29.9%	-16.9%
CCCN(CCC)CCCNc1ccc(C(=O)Nc2cccc(OC)c2)cc1[N+](=O)[O-]	-18.7%	?	?	?	-12.6%
CCOC(=O)c1c(C)n(-c2ccc(C)cc2)c2c(CC(C)=O)c(Br)c(OC)c(O)c12	1.6%	16.4%	23.2	-4.3%	0.0%
Cc1ccc(Cn2c(CCNC(=O)c3cccc(C)c3)nc3ccccc32)cc1	-1.5%[46.1 µM]	?	-4.6	.	-29.3%
CCOC(=O)N1CCc2c(sc(NC(C)=O)c2C(N)=O)C1	.	.	-21.6	-0.3%	-19.6%
CCc1nc(N=C(N)N)nc2ccccc12	.	.	-82.0*	.	.
Nc1cc(-c2ccc(OC(F)(F)F)cc2)nn1-c1ccc(Cl)c(Cl)c1	?	4.2%	-65.6*	-0.5%	-6.5%
O=C(N=Nc1c(O)[nH]c2ccc(Br)cc12)c1ccco1	.	.	2.0	.	7.5%
O=C(Nc1ccnn1C1CCN(Cc2ccc(Cl)cc2)CC1)C1CCCC1	-1.5%	-10.4%	-24.9	-13.2%	-16.0%
COC(=O)c1cn(-c2ccccc2)nc1-c1ccccc1	8.7%	-20.8%	14.2	11.2µM*	-8.7%
COc1ccc(NC(=O)/C=C/c2cccc(C(F)(F)F)c2)cn1	?	?	-31.5	11.2µM*	?
CCOC(=O)c1cc(-c2ccccc2)n(CCC(=O)Nc2cc(C)cc(C)c2)c1C	-8.8%[46.1 µM]	.	115.5	.	-22.9%
CC(=O)Nc1ccc(NC(=O)c2cnc(N3CCN(Cc4cccc(C(F)(F)F)c4)C3=O)o2)cc1	.	.	-8.5	.	.
COc1ccc(OCCN(C)C(=O)c2cccc(S(=O)(=O)N(C)c3ccccc3)c2)cc1	-18.4%	-55.9%	-15.3	14.1µM*	-19.7%
CCOc1ccc(NC(=O)CN(C)C(=O)c2c(-c3ccccc3)noc2C)cc1OCC	.	.	5.1	?	-18.0%
COc1ccc(/C=N/n2c(SC)nnc(C(C)(C)C)c2=O)c(OC)c1	6.31µM*	-6.3%	10.1	2.7%	-20.7%
O=C(NCCCN1CCOCC1)c1ccc(Sc2ccc(F)cc2)c([N+](=O)[O-])c1	6.5%	0.4%	21.5	?	1.6%
CC(=O)Nc1cccc(-c2csc(Nc3ncccn3)n2)c1	.	.	3.2	.	.
COc1ccc(N(C)S(=O)(=O)c2cccc(C(=O)Nc3nc(C)cs3)c2)cc1	.	.	-19.7	?	-10.2%
CC(=O)c1cccc(NS(=O)(=O)c2ccc(C(=O)Nc3ccccc3)cc2)c1	?	?	-75.8*	4.47µM*	-13.0%
Cc1c(-c2cccc(NC(=O)Cc3ccccc3)c2)nc2ncccn12	26.5%[46.1 µM]	.	-19.4	.	43.6%
CCOc1ccccc1CNC(=O)C1CCN(S(=O)(=O)c2ccc3c(ccn3C)c2)CC1	-3.8%[46.1 µM]	.	-3.1	.	-3.8%
Cc1cc(=O)c2ccccc2n1CC(=O)NCc1ccccc1	?	10.3µM*	-71.1*	?	?
CCCCCCCCC(=O)N/N=C(\C)c1ccc(O)cc1O	?	?	-39.8	?	0.0%
O=C(Nc1ccccc1F)Nc1ccccc1N1CCCCC1	?	-17.4%	-83.1*	14.1µM*	?
Cc1cc(C(=O)Nc2ccccc2)c(C)o1	0.3%	15.6%	7.9	10.5%	14.4%

Screening results as filed in PubChem.
